Compounds without any hit were thinned out: in the full panel of roughly 83,000, 20% have a hit.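 The test compound was applied at a single concentration to cells in 96-well plates for 48 hours, and percent growth was recorded.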 Active and inactive are the calls of the source. How the source made its calls: active means growth percent below 10; inactive means the rest.
Columns and labels:
Test in all cases: NCI-60 one-dose screen, 48 h (100 = growth as untreated, 0 = no growth, -100 = all killed)
[1] = system: NCI-H23 lung; conditions: 10 µM unless noted
[2] = system: NCI-H226 lung; conditions: 10 µM unless noted
[3] = system: NCI-H322M lung; conditions: 10 µM unless noted
[4] = system: HOP-62 NSCLC; conditions: 10 µM unless noted
[5] = system: NCI-H460 lung; conditions: 10 µM unless noted
[6] = system: 786-0 renal; conditions: 10 µM unless noted
[7] = system: MDA-MB-231 breast; conditions: 10 µM unless noted
[8] = system: SF-268 CNS; conditions: 10 µM unless noted
[9] = system: SF-539 CNS; conditions: 10 µM unless noted
[10] = system: M14 melanoma; conditions: 10 µM unless noted
[11] = system: UO-31 renal; conditions: 10 µM unless noted
[12] = system: SK-OV-3 ovarian; conditions: 10 µM unless noted
[13] = system: OVCAR-3 ovarian; conditions: 10 µM unless noted
[14] = system: MDA-MB-435 melanoma; conditions: 10 µM unless noted
[15] = system: SW-620 colon; conditions: 10 µM unless noted
[16] = system: MCF7 breast; conditions: 10 µM unless noted
[17] = system: HCT-116 colon; conditions: 10 µM unless noted
[18] = system: KM12 colon; conditions: 10 µM unless noted
[19] = system: HCT-15 colon; conditions: 10 µM
[20] = system: U251 CNS; conditions: 10 µM unless noted

Measured: growth

CO[C@@H]([CH2][Hg][S]C#N)[C@@H]([CH2][Hg][S]C#N)OC
inactive: [1] 92.3% | [2] 106% | [3] 101% | [4] 99.8% | [5] 127% | [6] 120% | [7] 96.1% | [8] 100% | [9] 125% | [10] 81.3% | [11] 94.6% | [12] 119% | [14] 98.7% | [15] 22.3% | [16] 31% | [18] 107%
active: [13] -100% | [17] -100%

O=C(C(=O)N1CCCC1)c1cn(CCCCCn2cc(C(=O)C(=O)N3CCCC3)c3ccccc32)c2ccccc12
inactive: [1] 91.1% | [2] 89% | [3] 93.9% | [4] 102% | [5] 91.3% | [6] 105% | [7] 77.2% | [8] 91.4% | [9] 94.8% | [10] 95.9% | [19] 97.5% | [20] 88% | [11] 61.6% | [12] 103% | [13] 88.4% | [14] 87.6% | [15] 91.9% | [16] 86.6% | [17] 94.1% | [18] 86.3%

Nc1cccc2c1Oc1ccccc1O2
inactive: [1] 105% | [2] 86.2% | [3] 102% | [4] 102% | [5] 190% | [6] 99.2% | [7] 93.1% | [8] 176% | [9] 112% | [10] 108% | [19] 102% | [20] 99.6% | [11] 201% | [12] 184% | [13] 103% | [14] 105% | [15] 107% | [16] 137% | [17] 93.3% | [18] 114%

From PubChem BioAssay (NCI)
